Screening data deposited in PubChem BioAssay by National Center for Advancing Translational Sciences (NCATS).
Hits are enriched below; roughly 19% of the tested compounds scored in any of these assays.
DT40 TDP1 no CPT = qHTS for Inhibitors of human tyrosyl-DNA phosphodiesterase 1 (TDP1): qHTS in cells in absence of CPT | DT40 Tdp1-/- hTDP1 cells, no CPT, ATP luminescence, 48 h | Potency, µM (top dose mostly 46.2 µM), without a hit: top-dose activity change, negative = growth inhibition, usual class: inhibitors | 420,000 compounds, 15% hits | AID 686978, 2013; further: potency means the concentration at half of the fitted maximal effect; nearly all actives have a fitted effect of over 55% in size
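A cellular qHTS used chicken DT40 cells lacking endogenous Tdp1 but carrying stably transfected human TDP1. Compounds were applied without camptothecin, and cell growth kinetics were judged by ATP-dependent luminescence after ≥48 hr.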
HT1080 IDH1KD tx = qHTS for induction of synthetic lethality in tumor cells producing 2HG: qHTS for the HT-1080-IDH1KD cell line; HT-1080 IDH1 knockdown viability, ATP luminescence, 48 h; Potency, µM (highest dose often 46.1 µM), for the others: at the highest dose activity, negative = toxicity, most hits filed as cytotoxic; 360,000 compounds, 2% hits; AID 686971, 2013;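 further: potency means the concentration at half of the fitted maximal effect; 0% = DMSO wells and -100% = cell-free medium wells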
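IDH1KD HT-1080 cells, 750/well, RPMI + 5% FBS; compound pinned after 2 h settling; 48 h, 37 °C; CellTiter-Glo luminescence; % activity normalised to DMSO and no-cell wells; curves fitted, classed by r2 and efficacy.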
IL-1B inflam inh = qHTS for Inhibitors of Inflammasome Signaling: IL-1-beta AlphaLISA Primary Screen | THP-1 LPS/ATP IL-1B secretion, AlphaLISA, 16 h; hits give low values | activity change, % at 57.5 µM | 360,000 compounds, 4.7% hits; in the data active means activity change below about -50%; inconclusive means mostly about -30% to -49%
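Secreted IL-1B measured by AlphaLISA bead assay after 16 h compound exposure of THP-1 cells; compounds (final up to 57.5 uM) added 1 h before LPS (250 ng/mL) and ATP (1.25 mM) stimulation; lower signal means less secretion.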
TDP1 cell CPT = qHTS for Inhibitors of human tyrosyl-DNA phosphodiesterase 1 (TDP1): qHTS in cells in presence of CPT | chicken DT40 Tdp1-/-;hTDP1 cells + 20 nM CPT, ATP luminescence, 48 h | Potency, µM (highest dose often 46.2 µM), for the others: at the top dose activity change, negative = growth inhibition, usual class: inhibitors | 420,000 compounds, 12% hits; further: potency means the concentration at half of the fitted maximal effect; nearly all actives have a fitted effect of over 55% in size
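Cell growth measured by CellTiter-Glo luminescence after a minimum 48 h, 37 C compound exposure with 20 nM CPT in Tdp1-knockout DT40 cells stably expressing hTDP1, seeded 400/well; qHTS titration format.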
HT1080NT lethal = qHTS for induction of synthetic lethality in tumor cells producing 2HG: qHTS for the HT-1080-NT fibrosarcoma cell line; HT-1080-NT fibrosarcoma viability, CellTiter-Glo ATP luminescence, 48 h; Potency, µM (titrated, usually from 46.1 µM), for the others: at the top dose activity, negative = less viability, hits mostly cytotoxic; 360,000 compounds, 1.6% hits; AID 686970, 2013;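 further: NT is the 2HG producing partner of a matched IDH1 knockdown line; potency means the concentration at half of the fitted maximal effect; 0% = DMSO-treated cells and -100% = media-only wells without cells; nearly all actives have a fitted effect of over 55% in size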
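HT-1080-NT; 750 cells/well; 5% FBS RPMI; 48 h compound, 37 degrees C; CellTiter-Glo luminescence; curve fitting and curve-class assignment.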
The depositor's hits bear a star; ? = inconclusive; / = not tested or not shown. Unless noted, the call rests on the fitted dose curve; in most records, active means well fitted curve in the direction sought with a large enough effect; inconclusive means small, poorly fitted or top-dose-only effect, or another doubt; inactive means no such curve, though single readings can be large; an effect the other way counts as inactive or inconclusive. Unless noted, on the % scale 0 is the no-effect control and ±100 the full control effect.

SMILES | DT40 TDP1 no CPT | HT1080 IDH1KD tx | IL-1B inflam inh | TDP1 cell CPT | HT1080NT lethal
O=C(CN1CCN(Cc2ccccc2)CC1)Nc1ccc2c(c1)CCC2 | ? | -17% | -86* | 2% | -5%
COc1ccc([N+](=O)[O-])cc1NC(=O)Nc1ccc(OC)c(OC)c1 | ? | -16% | -85* | ? | -1%
COc1ccc(-c2[nH]ncc2CN(C)Cc2nonc2C)c(OC)c1 | -5% | 0% | 23 | -4% | -1%
C=CCOc1ccccc1CN(C(=O)CCl)c1ccc2c(c1)OCO2 | 10µM* | 2.6µM* | -106* | 18µM* | 3.7µM*
N#CC1(c2ccccc2)CCN(S(=O)(=O)c2ccc(OC(F)(F)F)cc2)CC1 | 15µM* | -8% | -12 | -22% | -11%
O=c1[nH]c(N/N=C/c2ccc(O)cc2)nc2ccccc12 | 23µM* | 0% | 63 | 26µM* | 0%
NN(Cc1ccccc1)C(=S)Nc1ccc(Cl)c(Cl)c1 | 0% | -12% | -56* | -14% | -10%
COc1cccc(Nc2ncc3nc(-c4cn(C)c5ccccc45)c(=O)n(C[C@H]4CCCO4)c3n2)c1 | 14% | / | / | -4% | /
COc1ccc(C2=NN(C(=O)CSc3nc4ccccc4s3)C(c3ccc(OC)cc3)C2)cc1 (configuration not stated) | 12µM* | 3% | 0 | 13µM* | 4%
O=C1OC[C@@H]2CCCN2C(=O)[C@H](CC(=O)N(CCO)Cc2ccccc2)C/C=C\C[C@H]1Cc1ccc(F)cc1 | ? | -1% | -2 | ? | -4%
COc1ccc(C(=O)N/C(=C/c2cccs2)C(=O)N2CCN(C)CC2)cc1 | -21% | 10% | -13 | 3% | 2%
O=C(NCCSCc1c(F)cccc1Cl)Nc1ccccc1 | ? | -1% | -75* | -28% | 3%
COc1ccccc1NC(=O)Nc1nc(CC(=O)NCc2c(F)cccc2F)cs1 | 21µM* | 8% | -11 | ? | 11%
CC1=CCC2C(=O)N(c3ccc(C(=O)N4CCCCCC4)cc3)C(=O)C2C1 (configuration not stated) | ? | 11% | -1 | ? | 2%
Cc1ccc(CSC2=NCCN2C(=O)c2ccc([N+](=O)[O-])cc2)cc1 | -6% | 19% | 34 | -9% | 15%
COc1ccc(-c2cc(C(=O)Nc3cc(C)on3)c3ccccc3n2)c(OC)c1 | 9.2µM* | 1% | 28 | 12µM* | 1%
C/C(CC(=O)Nc1cccc(Cl)c1)=N\NC(=O)Cc1ccc(Cl)cc1 | -30% | ? | 8 | -21% | -19%
O=C(NCC1CCCO1)C(c1ccncc1)N(Cc1cccs1)C(=O)Cn1nnc(-c2ccc(F)cc2)n1 (configuration not stated) | -10% | -5% | -30 | -10% | -19%
CCn1c(C)nc2cc(S(=O)(=O)C(F)(F)F)ccc21 | 16µM* | -7% | 0 | ? | -3%
Cc1ccc2c(CN3CCN(S(=O)(=O)c4ccccc4C(F)(F)F)CC3)cc(=O)oc2c1C | 23µM* | -6% | 3 | ? | -11%
Cc1ccc(S(=O)(=O)N(CC(=O)Nc2ccc3c(c2)OCO3)c2ccc(C)c(Cl)c2)cc1 | ? | / | / | 16µM* | /
CCN/N=C(\Cc1nc2ccccc2[nH]1)c1ccccc1 | -14% | -17% | 3 | 8% | -1%
COc1ccc(NS(=O)(=O)c2ccc(Br)cc2)cn1 | ? | -16% | -12 | 2% | -17%
O=C(CNC(=O)c1ccc(Br)o1)OCC(=O)c1cccc([N+](=O)[O-])c1 | ? | 19% | 19 | ? | 7%
